# Reference: the supplement of paper PMC10849652
# The full data set covers some 8,800 targets. This sample favours those with a hit. About 0.5% of all pairs of compound and target were hits. Unmarked numbers belong to inactive results.
# Tests used:
# Assay in all cases: log2 fold change, soluble protein after heating vs DMSO (PISA); higher = thermal stabilisation; K562 lysate, 10 uM; active = over 0.2 and 3.5 SD of the protein, either way, in both replicates (recomputed)
# lapatinib = compound: CS(=O)(=O)CCNCc1ccc(-c2ccc3ncnc(Nc4ccc(OCc5cccc(F)c5)c(Cl)c4)c3c2)o1 [lapatinib]
# Method in brief: (§1)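 A 30 min treatment with 10 μM compound was applied to crude K562 extract at 1 mg/mL protein in PBS pH 7.4 with 1 mM MgCl2. Heating for 3 min spanned 48°C-58°C, after which aliquots were pooled, adjusted to 0.5% NP-40 at 4°C and spun at 21,000xg for 90 min. TMTpro 16plex LC-MS/MS of the supernatant, with channel sums equalised, gave values recorded as log-two fold change in thermal stability against solvent controls, from duplicates.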
# pictilisib = compound: CS(=O)(=O)N1CCN(Cc2cc3nc(-c4cccc5[nH]ncc45)nc(N4CCOCC4)c3s2)CC1 [pictilisib]
# Method in brief: as §1
# crizotinib = compound: C[C@@H](Oc1cc(-c2cnn(C3CCNCC3)c2)cnc1N)c1c(Cl)ccc(F)c1Cl [crizotinib]
# Method in brief: as §1
# [1] = compound: C[C@H](C1=CC=C(C=C1)C(=O)NC2=C3C=CNC3=NC=C2)N
# Method in brief: as §1
# duvelisib = compound: C[C@H](Nc1ncnc2nc[nH]c12)c1cc2cccc(Cl)c2c(=O)n1-c1ccccc1 [duvelisib]
# Method in brief: as §1
# gandotinib = compound: Cc1cc(Nc2cc(CN3CCOCC3)c3nc(C)c(Cc4ccc(Cl)cc4F)n3n2)n[nH]1 [gandotinib]
# Method in brief: as §1
# tozasertib = compound: Cc1cc(Nc2cc(N3CCN(C)CC3)nc(Sc3ccc(NC(=O)C4CC4)cc3)n2)n[nH]1 [tozasertib]
# Method in brief: as §1
# doramapimod = compound: Cc1ccc(-n2nc(C(C)(C)C)cc2NC(=O)Nc2ccc(OCCN3CCOCC3)c3ccccc23)cc1 [doramapimod]
# Method in brief: as §1
# bafetinib = compound: Cc1ccc(NC(=O)c2ccc(CN3CC[C@H](N(C)C)C3)c(C(F)(F)F)c2)cc1Nc1nccc(-c2cncnc2)n1 [bafetinib]
# Method in brief: as §1
# [2] = compound: Cc1cccc(CC(=O)N2CCc3c2ccc(-c2cn(C)c4ncnc(N)c24)c3F)n1
# Method in brief: as §1
# nilotinib = compound: Cc1cn(-c2cc(NC(=O)c3ccc(C)c(Nc4nccc(-c5cccnc5)n4)c3)cc(C(F)(F)F)c2)cn1 [nilotinib]
# Method in brief: as §1
# [3] = compound: Cc1nc(Nc2n[nH]c3c2CN(C(=O)N[C@H](CN(C)C)c2ccccc2)C3(C)C)c2sccc2n1
# Method in brief: as §1
# dasatinib = compound: Cc1nc(Nc2ncc(C(=O)Nc3c(C)cccc3Cl)s2)cc(N2CCN(CCO)CC2)n1 [dasatinib]
# Method in brief: as §1
# [4] = compound: Cc1ncc(-c2ccnc(Nc3ccc(S(C)(=O)=O)cc3)n2)n1C(C)C
# Method in brief: as §1
# [5] = compound: Cn1cc(-c2ccc3c(c2)CCN3C(=O)Cc2cccc(C(F)(F)F)c2)c2c(N)ncnc21
# Method in brief: as §1
# quisinostat = compound: Cn1cc(CNCC2CCN(c3ncc(C(=O)NO)cn3)CC2)c2ccccc21 [quisinostat]
# Method in brief: as §1
# tipifarnib = compound: Cn1cncc1[C@@](N)(c1ccc(Cl)cc1)c1ccc2c(c1)c(-c1cccc(Cl)c1)cc(=O)n2C [tipifarnib]
# Method in brief: as §1
# [6] = compound: NC(=O)Nc1cc(-c2cccc(F)c2)sc1C(=O)N[C@H]1CCCNC1
# Method in brief: as §1
# [7] = compound: NC(=O)c1cnc(N[C@@H]2CCCC[C@@H]2N)nc1Nc1cccc(-n2nccn2)c1
# Method in brief: as §1
# [8] = compound: NC1(c2ccc(-c3nc4ccn5c(=O)[nH]nc5c4cc3-c3ccccc3)cc2)CCC1
# Method in brief: as §1
# Chain of UniProt Q5SVZ6 (Q5SVZ6 whole entry, looked up): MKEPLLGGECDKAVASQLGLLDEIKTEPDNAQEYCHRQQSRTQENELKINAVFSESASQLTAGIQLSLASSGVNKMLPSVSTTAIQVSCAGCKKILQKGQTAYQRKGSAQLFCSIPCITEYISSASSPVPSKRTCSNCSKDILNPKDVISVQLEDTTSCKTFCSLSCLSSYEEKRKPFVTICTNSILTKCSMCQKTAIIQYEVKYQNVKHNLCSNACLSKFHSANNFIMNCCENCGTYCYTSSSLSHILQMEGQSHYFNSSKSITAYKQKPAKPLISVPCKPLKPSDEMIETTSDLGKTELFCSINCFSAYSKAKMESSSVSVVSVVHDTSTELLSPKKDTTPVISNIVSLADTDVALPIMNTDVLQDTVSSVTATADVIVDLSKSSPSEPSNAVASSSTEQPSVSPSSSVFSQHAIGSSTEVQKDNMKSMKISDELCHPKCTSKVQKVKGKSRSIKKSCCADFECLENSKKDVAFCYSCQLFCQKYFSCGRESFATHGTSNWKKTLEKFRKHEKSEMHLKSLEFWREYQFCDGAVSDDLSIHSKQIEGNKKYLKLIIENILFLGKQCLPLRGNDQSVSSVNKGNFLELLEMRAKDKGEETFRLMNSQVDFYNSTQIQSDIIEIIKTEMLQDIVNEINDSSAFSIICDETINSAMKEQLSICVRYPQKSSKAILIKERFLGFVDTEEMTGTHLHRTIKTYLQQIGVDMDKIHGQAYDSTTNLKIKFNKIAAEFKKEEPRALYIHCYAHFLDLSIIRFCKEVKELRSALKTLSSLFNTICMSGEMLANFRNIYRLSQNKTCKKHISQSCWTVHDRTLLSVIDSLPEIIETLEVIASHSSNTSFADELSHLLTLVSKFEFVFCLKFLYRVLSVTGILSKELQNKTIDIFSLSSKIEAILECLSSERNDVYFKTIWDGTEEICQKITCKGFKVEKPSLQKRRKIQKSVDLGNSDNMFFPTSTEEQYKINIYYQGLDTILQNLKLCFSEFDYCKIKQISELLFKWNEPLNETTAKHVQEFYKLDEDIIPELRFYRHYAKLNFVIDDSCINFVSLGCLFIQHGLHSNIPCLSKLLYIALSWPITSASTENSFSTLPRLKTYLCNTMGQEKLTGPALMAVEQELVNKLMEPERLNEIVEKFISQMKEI
# Chain of UniProt Q8IX07 (Q8IX07 whole entry, looked up): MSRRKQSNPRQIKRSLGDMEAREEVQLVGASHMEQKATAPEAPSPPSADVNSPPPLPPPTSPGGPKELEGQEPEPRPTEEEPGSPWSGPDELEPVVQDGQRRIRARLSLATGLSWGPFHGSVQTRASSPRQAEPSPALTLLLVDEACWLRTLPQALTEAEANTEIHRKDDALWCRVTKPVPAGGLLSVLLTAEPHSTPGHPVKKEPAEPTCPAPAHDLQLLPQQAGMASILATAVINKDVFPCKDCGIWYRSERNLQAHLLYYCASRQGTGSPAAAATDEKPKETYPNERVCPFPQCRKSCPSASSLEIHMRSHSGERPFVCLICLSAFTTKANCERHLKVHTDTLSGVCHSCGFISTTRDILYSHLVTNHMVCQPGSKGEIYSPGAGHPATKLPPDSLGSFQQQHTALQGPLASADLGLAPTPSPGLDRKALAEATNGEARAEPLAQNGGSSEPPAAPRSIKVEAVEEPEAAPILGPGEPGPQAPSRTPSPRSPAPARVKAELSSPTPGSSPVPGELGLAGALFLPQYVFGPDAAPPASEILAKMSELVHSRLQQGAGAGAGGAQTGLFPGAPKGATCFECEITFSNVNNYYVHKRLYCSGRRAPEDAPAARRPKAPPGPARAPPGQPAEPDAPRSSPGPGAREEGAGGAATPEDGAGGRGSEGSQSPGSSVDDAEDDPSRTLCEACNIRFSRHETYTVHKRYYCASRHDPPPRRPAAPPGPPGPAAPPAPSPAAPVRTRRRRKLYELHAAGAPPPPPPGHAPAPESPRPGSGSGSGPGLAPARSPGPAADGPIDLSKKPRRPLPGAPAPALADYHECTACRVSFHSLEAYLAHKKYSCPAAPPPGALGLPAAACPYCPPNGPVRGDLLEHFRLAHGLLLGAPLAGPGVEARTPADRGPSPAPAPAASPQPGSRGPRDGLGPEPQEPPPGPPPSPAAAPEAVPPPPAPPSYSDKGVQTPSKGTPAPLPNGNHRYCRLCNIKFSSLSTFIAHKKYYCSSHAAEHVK
# Chain of UniProt Q9UKW4 (Q9UKW4 whole entry, looked up): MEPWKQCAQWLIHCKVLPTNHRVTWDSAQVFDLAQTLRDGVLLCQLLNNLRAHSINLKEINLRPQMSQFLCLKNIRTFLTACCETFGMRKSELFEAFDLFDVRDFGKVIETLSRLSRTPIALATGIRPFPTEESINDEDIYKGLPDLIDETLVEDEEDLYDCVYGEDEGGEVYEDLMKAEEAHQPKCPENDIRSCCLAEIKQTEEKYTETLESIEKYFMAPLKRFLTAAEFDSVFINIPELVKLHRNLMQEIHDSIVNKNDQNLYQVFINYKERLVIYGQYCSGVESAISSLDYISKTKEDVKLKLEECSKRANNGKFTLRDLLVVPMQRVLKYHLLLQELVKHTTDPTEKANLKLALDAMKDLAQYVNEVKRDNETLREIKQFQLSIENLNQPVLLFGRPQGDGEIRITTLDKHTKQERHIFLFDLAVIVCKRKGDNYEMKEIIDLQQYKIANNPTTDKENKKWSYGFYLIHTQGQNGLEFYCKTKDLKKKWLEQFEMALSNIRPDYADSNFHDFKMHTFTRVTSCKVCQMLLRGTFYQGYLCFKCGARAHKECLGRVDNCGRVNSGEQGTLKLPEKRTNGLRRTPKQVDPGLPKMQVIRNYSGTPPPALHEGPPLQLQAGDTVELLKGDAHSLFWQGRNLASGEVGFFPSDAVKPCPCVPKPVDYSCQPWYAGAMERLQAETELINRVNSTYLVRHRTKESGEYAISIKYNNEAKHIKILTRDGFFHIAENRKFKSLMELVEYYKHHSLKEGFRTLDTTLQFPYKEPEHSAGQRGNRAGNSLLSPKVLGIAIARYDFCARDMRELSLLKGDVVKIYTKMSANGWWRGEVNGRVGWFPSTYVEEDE
# Chain of UniProt O43592 (O43592 whole entry, looked up): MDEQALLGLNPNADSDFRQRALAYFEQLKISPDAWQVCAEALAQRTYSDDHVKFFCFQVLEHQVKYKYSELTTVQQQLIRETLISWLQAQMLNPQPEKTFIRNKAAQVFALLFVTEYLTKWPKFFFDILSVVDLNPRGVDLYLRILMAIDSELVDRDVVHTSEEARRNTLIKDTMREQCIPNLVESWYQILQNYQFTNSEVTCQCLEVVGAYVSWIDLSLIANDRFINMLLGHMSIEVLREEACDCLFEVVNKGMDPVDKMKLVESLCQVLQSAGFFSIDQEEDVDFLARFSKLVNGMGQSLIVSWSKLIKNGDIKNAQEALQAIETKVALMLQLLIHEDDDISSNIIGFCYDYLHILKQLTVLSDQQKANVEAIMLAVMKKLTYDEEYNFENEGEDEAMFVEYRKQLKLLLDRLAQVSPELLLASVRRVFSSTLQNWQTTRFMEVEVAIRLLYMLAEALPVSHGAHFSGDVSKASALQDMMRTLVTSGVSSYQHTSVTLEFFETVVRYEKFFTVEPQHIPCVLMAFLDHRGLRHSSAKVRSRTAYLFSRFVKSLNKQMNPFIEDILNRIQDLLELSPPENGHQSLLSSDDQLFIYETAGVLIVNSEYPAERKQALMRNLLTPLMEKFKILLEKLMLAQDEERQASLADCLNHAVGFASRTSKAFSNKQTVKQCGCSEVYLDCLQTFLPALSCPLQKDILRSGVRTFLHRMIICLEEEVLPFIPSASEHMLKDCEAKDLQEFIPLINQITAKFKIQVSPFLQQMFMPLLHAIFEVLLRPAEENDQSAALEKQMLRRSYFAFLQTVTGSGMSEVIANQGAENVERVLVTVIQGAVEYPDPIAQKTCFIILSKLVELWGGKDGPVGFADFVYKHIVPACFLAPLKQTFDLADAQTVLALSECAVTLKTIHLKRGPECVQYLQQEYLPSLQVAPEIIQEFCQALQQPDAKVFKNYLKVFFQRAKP
# Chain of UniProt Q9H269 (Q9H269 whole entry, looked up): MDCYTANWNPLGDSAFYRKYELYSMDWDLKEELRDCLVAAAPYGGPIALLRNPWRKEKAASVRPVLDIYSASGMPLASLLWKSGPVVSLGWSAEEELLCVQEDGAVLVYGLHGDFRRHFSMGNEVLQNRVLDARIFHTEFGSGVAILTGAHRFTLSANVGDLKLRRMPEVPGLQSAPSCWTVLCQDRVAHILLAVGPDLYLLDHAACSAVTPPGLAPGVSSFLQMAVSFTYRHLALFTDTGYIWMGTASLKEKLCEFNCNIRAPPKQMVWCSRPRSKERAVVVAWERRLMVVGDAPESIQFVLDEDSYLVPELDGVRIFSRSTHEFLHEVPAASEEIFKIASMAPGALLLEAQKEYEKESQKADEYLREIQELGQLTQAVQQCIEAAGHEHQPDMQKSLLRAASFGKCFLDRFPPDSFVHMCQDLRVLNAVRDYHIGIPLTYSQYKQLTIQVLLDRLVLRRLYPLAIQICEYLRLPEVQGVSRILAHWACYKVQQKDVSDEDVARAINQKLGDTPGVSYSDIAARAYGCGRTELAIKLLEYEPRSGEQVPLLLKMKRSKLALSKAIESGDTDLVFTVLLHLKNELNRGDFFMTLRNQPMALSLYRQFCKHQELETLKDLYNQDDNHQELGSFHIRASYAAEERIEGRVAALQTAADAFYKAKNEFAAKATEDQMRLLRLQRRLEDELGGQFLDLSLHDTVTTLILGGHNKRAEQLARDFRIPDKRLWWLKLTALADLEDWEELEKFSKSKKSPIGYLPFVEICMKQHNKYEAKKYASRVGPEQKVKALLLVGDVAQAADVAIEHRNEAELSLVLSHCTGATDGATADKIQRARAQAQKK
# Chain of UniProt P27348 (P27348 whole entry, looked up): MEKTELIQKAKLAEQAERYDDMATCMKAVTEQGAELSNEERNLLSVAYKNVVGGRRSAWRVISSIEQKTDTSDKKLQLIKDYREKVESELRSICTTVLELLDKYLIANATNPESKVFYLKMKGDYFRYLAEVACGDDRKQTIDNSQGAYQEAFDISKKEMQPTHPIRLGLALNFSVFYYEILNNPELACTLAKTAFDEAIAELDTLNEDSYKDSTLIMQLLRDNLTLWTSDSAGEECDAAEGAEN
Target,log2 fold change (lapatinib),log2 fold change (pictilisib),log2 fold change (crizotinib),log2 fold change [1],log2 fold change (duvelisib),log2 fold change (gandotinib),log2 fold change (tozasertib),log2 fold change (doramapimod),log2 fold change (bafetinib),log2 fold change [2],log2 fold change (nilotinib),log2 fold change [3],log2 fold change (dasatinib),log2 fold change [4],log2 fold change [5],log2 fold change (quisinostat),log2 fold change (tipifarnib),log2 fold change [6],log2 fold change [7],log2 fold change [8]
WRNIP1 (UniProt Q96S55),-0.021,-0.043,0,0.054,0.012,-0.047,0.022,0.001,-0.043,0.045,-0.008,0.002,-0.018,-0.05,0.066,-0.035,-0.02,0.053,-0.008,-0.001
WDR62 isoform 4 (UniProt O43379),-0.025,0.028,-0.048,-0.021,0.006,-0.032,0.034,0.038,-0.05,0.08,-0.001,0.003,-0.026,0,0.022,-0.103,-0.051,0.031,-0.02,-0.031
USP8 (UniProt P40818),-0.011,-0.048,-0.009,0.002,-0.023,-0.077,-0.013,0.001,-0.026,0.017,-0.014,-0.007,0.005,0.042,0.024,-0.015,-0.01,0.016,-0.016,0.026
XPO5 (UniProt Q9HAV4),-0.042,0,-0.085,-0.041,-0.017,-0.14,0.013,-0.008,-0.006,0.049,-0.025,-0.016,-0.068,0.013,0.005,-0.092,-0.015,0.029,0.023,-0.024
ZMYM1 (UniProt Q5SVZ6),0.101,-0.037,-0.008,-0.25 (active),-0.04,0.226,-0.021,0,-0.097,0.284 (active),0.023,-0.036,0.006,-0.019,0.007,-0.08,-0.012,0.03,0.003,0.028
ZMYND8 isoform 19 (UniProt Q9ULU4),-0.017,-0.044,-0.109,-0.105,-0.006,0.092,0.035,0.001,-0.028,0.049,-0.011,-0.056,-0.019,0.022,0.036,-0.073,-0.025,-0.004,0.009,0.043
YWHAQ (UniProt P27348),0.001,0.038,0.07,0.466 (active),-0.012,-0.089,-0.024,-0.043,-0.043,-0.095,-0.008,-0.005,0.04,0.037,0.011,0.095,0.019,-0.023,-0.035,0.014
VARS (UniProt P26640),-0.017,-0.027,-0.068,-0.004,0.002,-0.092,-0.021,0.022,-0.012,0.029,-0.012,-0.004,-0.072,0,0.06,-0.021,0.012,0.045,0.001,-0.028
ZNF217 (UniProt O75362),-0.02,0.059,-0.025,-0.045,-0.011,-0.009,0.044,0.004,0.037,0.052,0.06,0.026,0.001,0.054,-0.057,-0.179,-0.086,0.014,0.021,-0.075
ZDHHC18 (UniProt Q9NUE0),0.029,0.078,-0.023,-0.017,0.013,-0.149,-0.061,0.054,-0.068,-0.11,0.067,-0.329,0.176,-0.047,-0.158,-0.008,0.177,0.008,0.059,0.067
XPOT (UniProt O43592),-0.033,0.013,-0.051,-0.044,0.022,-0.086,-0.007,0,-0.04,0.057,-0.011,-0.017,-0.064,0,-0.004,-0.056,0.005,0.037,0.003,-0.001
VAV3 isoform 4 (UniProt Q9UKW4),-0.167,-0.057,-0.217,-0.655 (active),-0.008,0.135,-0.093,0.325,0.023,0.242,0.155,-0.028,-0.061,-0.055,0.08,0.121,-0.012,-0.017,-0.054,0.038
YTHDF3 (UniProt Q7Z739),-0.065,0.05,0.01,-0.035,0.017,0.107,-0.03,0.078,-0.073,0.097,-0.246,-0.038,0.022,0.014,-0.006,-0.06,-0.311,0.063,-0.016,-0.039
VPS16 (UniProt Q9H269),-0.014,0.005,-0.08,-0.019,0.013,-0.024,0.004,-0.013,-0.051,0.03,0,0.011,-0.013,0.014,0.021,-0.095,-0.012,0.022,0.004,0.009
ZFPM1 (UniProt Q8IX07),-0.003,-0.008,-0.135,0.009,0.001,-0.079,-0.118,0.023,-0.077,-0.018,0.036,-0.075,-0.087,0.042,0.095,-0.189,0.044,0.034,-0.082,-0.018
XAB2 (UniProt Q9HCS7),-0.02,-0.051,-0.096,0.025,0.038,-0.055,-0.073,0.01,0.065,0.028,0.032,-0.002,-0.051,0.048,0.017,0.106,-0.046,0.046,-0.025,-0.01
